Results as given in PubChem BioAssay (NCI).
About 79,000 compounds went through this panel and 15% of them were active in at least one assay; those are over-represented in the sample as a whole. Values without a mark were called inactive. The source made the active and inactive calls. No stated cut-off is given here; in the data, active means growth inhibition above about 70%; inactive means the rest. *1 amine or outer side, *2 acyl side, *3 side chain or, on linkers, in order; H or OH if unused. Where a SMILES comes first, the peptide text is derived from it. Bridges are numbered along the chain shown (N, C = ends). Roman numbers before positions name the chains, in order. [ ]: non-standard residue; d: D form. Actinocin(1to9) = Cc1c2oc3c(C)ccc(C(=O)[*:2])c3nc-2c(C(=O)[*:1])c(N)c1=O; NMeY = CN[CH](Cc1ccc(O)cc1)C(=O)O; Sar = CNCC(=O)O

Experiments:
[1] = NCI Yeast Anticancer Drug Screen. Data for the rad50 strain (AID 155);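 further: 0% = growth of vehicle-only cultures of the same strain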; conditions: S. cerevisiae rad50 strain growth inhibition; at 50.0 µM; hits give high values
Method in brief: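 Genetically altered yeast (DNA repair pathway); compound treatment; growth inhibition vs vehicle ctrl.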

[2] = NCI Yeast Anticancer Drug Screen. Data for the mec2-1 strain (AID 157); conditions: S. cerevisiae mec2-1 strain, at 50.0 µM, hits give high values
Method in brief: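 Each compound was tested on mec2-1 yeast, a strain altered in DNA damage repair or cell cycle control. Growth inhibition is reported relative to vehicle.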

[3] = NCI Yeast Anticancer Drug Screen. Data for the sgs1 mgt1 strain (AID 161);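 further: 0% = growth of cultures given vehicle only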; conditions: S. cerevisiae sgs1 mgt1 strain, at 50.0 µM, hits give high values
Method in brief: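 Test agents were incubated with a DNA-repair-mutant yeast strain. Growth was then read and compared against vehicle-treated controls.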

[4] = NCI Yeast Anticancer Drug Screen. Data for the cln2 rad14 strain (AID 165);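 further: 0% = growth equal to vehicle treated cultures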; conditions: S. cerevisiae cln2 rad14 strain, at 50.0 µM, hits give high values
Method in brief: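 Test compounds were added to cln2 rad14 yeast cultures; inhibition of growth was then determined by comparison with vehicle treatment.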

[5] = NCI Yeast Anticancer Drug Screen. Data for the bub3 strain (AID 167); conditions: S. cerevisiae bub3 mutant strain, at 50.0 µM, hits give high values
Method in brief: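 Yeast carrying a defined mutation is treated with each compound, and growth is compared with that of vehicle-exposed cells to give inhibition.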

[6] = NCI Yeast Anticancer Drug Screen. Data for the mlh1 rad18 strain (AID 175); conditions: S. cerevisiae mlh1 rad18 strain growth inhibition; at 50.0 µM; hits give high values
Method in brief: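 Inhibition values reflect reduced growth of mutant yeast versus vehicle-treated controls following compound exposure; the mutations affect DNA damage repair.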

SMILES | growth inhibition [1] | growth inhibition [2] | growth inhibition [3] | growth inhibition [4] | growth inhibition [5] | growth inhibition [6]
CCSC(C(O)C(O)C(O)C(O)CO)n1cnc2c(SC)ncnc21 (stereo unspecified) | 20.1% | -15.3% | 1.05% | -26% | -4.95% | -3.85%
Nc1ccc2ccsc2c1 | 1.6% | -22.7% | 26.2% | 17.1% | 12.9% | 35.5%
CC(=O)NC(=O)CCc1ccccc1 | -12.2% | -12.7% | -20.3% | -26.1% | -8.15% | -6%
COC(=O)[C@H](Cc1ccccc1)NP(=O)(OCCC#N)OCC1OC(n2cc(C)c(=O)[nH]c2=O)CC1N=[N+]=[N-] (stereo partly specified) | 0.95% | -13.1% | -19.3% | -20% | -19.9% | -35.8%
CCCCCC(C)(C)O | 7.6% | -6.55% | -3.9% | -40.9% | 4.75% | -4.75%
O=C1NC(=S)S/C1=C/C=C/c1ccccc1[N+](=O)[O-] | 2.95% | 0.85% | -3.9% | -16.6% | 42.5% | -16.6%
O=NC1CC=CC1Cl (stereo unspecified) | 18.6% | 0.1% | 0.65% | 9.5% | -8.1% | 22.2%
CC(C)CNC(=O)Cn1c2c(c3ccccc31)CCCC2 | -4.5% | -32.7% | 1.4% | 3.75% | -14.8% | -10.8%
CC(=O)N(C(C)=O)c1cc2c3ccccc3ccc2c2ccccc12 | 22.4% | -6.3% | 31.1% | 15.1% | 32.8% | 29.4%
CN(CCO)c1nc2c(c(=O)[nH]1)CCC2 | -3.55% | -21.8% | -43% | -5.25% | -19.4% | -21.8%
NN1C(=O)Cc2ccc(Cl)cc21 | 9.1% | -0.7% | -2.9% | -33.5% | -3.15% | 2.1%
CC(=O)Nc1ccc(C(C#N)C(C#N)c2ccccc2)cc1 (stereo unspecified) | -1.5% | 8.75% | -0.1% | -68.3% | 11.8% | -2.55%
OCc1nnn2c1CCC2 | 4.95% | 0.05% | -2.15% | 11.4% | 10.4% | -6.25%
Oc1cc(N2CCCC2)ccc1/C=N/N1C(=S)N(c2ccccc2)C(=Nc2ccccc2)C1=Nc1ccccc1 | -23.1% | -31.8% | -1.3% | 6.7% | -30.6% | -39.9%
O=[N+]([O-])c1ccc(Cl)c(/C=C/c2ncccn2)c1 | 11.4% | 10.1% | 7.9% | -28.1% | -1.45% | 13.9%
CCOC(=O)c1oc2ccc([N+](=O)[O-])c3c2c1CCC3 | 1.8% | -1.95% | -7% | -2.35% | -64% | -8.05%
Cc1ccc(O)c(C2CC(C#N)CCN2C)c1 (stereo unspecified) | -0.65% | -12.2% | -16.5% | -6.35% | -18.9% | -7.3%
O=C(Nc1nc(C23CC4CC(CC(C4)C2)C3)cs1)c1cc2ccccc2oc1=O | -1.45% | -26.5% | -3.45% | -30.4% | -23.9% | -17.4%
CC1=C2C(=O)O[C@@H](c3ccoc3)[C@]2(C)CCC1 | 15.3% | -6.8% | 14.1% | -8.9% | 0.35% | 16.6%
CC(=O)NC(C)CC1=CC(=O)C(C)=CC1=O (stereo unspecified) | 1.45% | -13.4% | -16.1% | -33.7% | -18.9% | -11.6%
O=C(O)CCNC(=O)c1ccccc1O | -41.5% | -8.5% | -17.1% | -53.8% | -18.1% | -56.8%

SMILES | growth inhibition [1] | growth inhibition [2] | growth inhibition [3] | growth inhibition [4] | growth inhibition [5] | growth inhibition [6]
CCCCCCCCCCCCCCCCCCNC(=S)N(C)C | 18.8% | 0.2% | 8.1% | 1.25% | 38.6% | 5.05%
O=C(Nc1nccs1)Nc1ccc(Cl)cc1[N+](=O)[O-] | 0.1% | 33.6% | 34.6% | -6.95% | 24.8% | 34.4%
O=C(c1ccccc1)N1CCOCC1 | 9.75% | -2.5% | -3.25% | 12.3% | -0.75% | 13.2%
CCOc1c(CNC(=O)CCl)cc(N)cc1CNC(=O)CCl | 6.45% | 3.4% | -14% | 10.8% | 2.1% | -10.3%
O=C(OC(C[n+]1ccccc1)c1ccccc1)c1ccccc1 (stereo unspecified) | -0.55% | -0.9% | 4.5% | 14.5% | -6.4% | 34%
CC(C)OP(=O)(OC(C)C)/C(N)=N/Nc1ccc([N+](=O)[O-])cc1 | 25.6% | -0.2% | -5.6% | 2.65% | -3.95% | -7.7%
CCOC1NC(/N=C/c2ccc(OC)cc2)=C(C#N)C1C#N (stereo unspecified) | -29.2% | -6.7% | -49.5% | 12.4% | -28.1% | -35%
Cc1cc2nc(N)n[n+]([O-])c2cc1C | 8.4% | 7.35% | 2% | -6.25% | 1% | -24.9%
N#CC1(NC(=O)N(CCCl)N=O)CCCCC1 | 4.8% | 1.25% | -0.6% | 5.65% | 9.95% | -27.9%
CCc1cccc(C(=O)O)c1N | 26.4% | 5.75% | 15.7% | 3.65% | -3.75% | 0.9%
CCOC(=O)CCCN(c1sc(C)c(-c2ccccc2)c1C(=O)OCC)S(=O)(=O)c1ccc(C)cc1 | -16.6% | -3.25% | -14.6% | -29.3% | -3.75% | 4.5%
Fc1cccc(C2SCc3nc4cc5ccccc5cc4n32)c1 (stereo unspecified) | -21.8% | -1.25% | 8.8% | -0.45% | -19.7% | -9.65%
CC(=O)Oc1ccc2c(OC(C)=O)c(C)cc(OC(C)=O)c2c1 | 26.3% | 5.6% | 20.9% | 3.8% | 19.1% | 24.4%
CC12CCC3C(CC=C4CC(O)CCC43C)C1CCC(=O)N2 (stereo unspecified) | 5.2% | -3.55% | -10.2% | 7.95% | -10.2% | -1%
N=C1N(S(=O)(=O)c2ccccc2)[C@@H](Cc2ccccc2)[C@H](c2ccccc2)C1(c1ccccc1)c1ccccc1 | -25.1% | -7.3% | 6.05% | -29.6% | -3.5% | 18.2%
CC(=O)OCC1OC(N2C(c3ccccc3)=CC(c3cccs3)C(C#N)=C2S)C(OC(C)=O)C(OC(C)=O)C1OC(C)=O (stereo unspecified) | 27.4% | 28.9% | 40.6% | 18% | 46.2% | 23.3%
CC(Cl)(CCC(Cl)C(C)(C)Cl)C(=O)CBr (stereo unspecified) | 89% (active) | 92.7% (active) | 92.8% (active) | 91.3% (active) | 92.3% (active) | 93.2% (active)
CC1C=C(Br)C(=O)C(n2cnc3c(=O)n(C)c(=O)n(C)c32)O1 (stereo unspecified) | 24.1% | 13.5% | 18.8% | 8% | 10.9% | 34%
O=S(=O)(CCc1ccccc1)c1nc2ccccc2s1 | -1.5% | -1.85% | -2.8% | -11.9% | -37.5% | -11.5%
COc1ccc(CC2C(=O)OC(C)C(NC(=O)c3c4nc5c(C(=O)NC6C(=O)NC(C(C)C)C(=O)N7CCCC7C(=O)N(C)CC(=O)N(C)C(Cc7ccc(OC)cc7)C(=O)OC6C)ccc(C)c5oc-4c(C)c(=O)c3N)C(=O)NC(C(C)C)C(=O)N3CCCC3C(=O)N(C)CC(=O)N2C)cc1 (stereo unspecified) (I: TVP[Sar][NMeY](Me) / II: TVP[Sar][NMeY](Me); ester I:1-I:C, II:1-II:C; linker I:N-II:N via Actinocin(1to9); configuration not given here) | -3% | -3.65% | -26.1% | 8.5% | -25.8% | -24.7%
